# From PubChem BioAssay (NCATS)
# Inconclusive results are not listed. Activity calls are given as the source filed them. The call rests on the fitted dose curve; in most records, active means well fitted cell-killing curve with a large enough effect; inconclusive means small, poorly fitted or top-dose-only effect; inactive means flat fitted curve, though single readings scatter.
# Assay: qHTS assay to identify small molecule inhibitors of chordoma cells - UCH-2 (AID 1259356)
# Details: UCH-2 chordoma viability, CellTiter-Glo ATP luminescence, 48 h; series mostly up to 46.1 µM; activity change, negative = inhibition: at the top concentration
# From the text: NIH Chemical Genomics Center [NCGC]
# Chordoma is a rare and slow growing tumor that can occur anywhere along the spine, from the base of the skull to the tailbone. Current treatment options for chordoma is surgery and radiation therapy for those who are not candidates for surgery. But chordomas tend to return in the same location or surrounding areas of the original tumor after surgery and/or radiation. Chemotherapy can slow down the progression of the tumor. As chordoma is slow growing, the general cytotoxic agents that kill fast growing cells are ineffective, and some patients have been reported to respond to molecularly targeted drugs.
# NCATS Pharmaceutical Collection (NPC) containing approximately 3000 clinically approved and investigational drugs were used to screen at 15 concentrations in a chordoma cell lines, UCH-2, to identify small molecule compounds that can inhibit chordoma cell growth.
# NCGC Assay Protocol Summary:
# Human chordoma cell line UCH-2 was dispensed at 800 per well in 4uL of culture medium into white solid bottom 1536-well plates (Corning Life Sciences, Corning, NY) using a Multidrop Combi (Thermo Scientific, Waltham, MA) dispenser. The assay plates were incubated at 37 C and 5% CO2 for an overnight, and then 23nL of compounds dissolved in DMSO and positive control were transferred using a Pintool station (Wako, San Diego, CA). Compound treatment was followed by the addition of 1uL of the combination compounds (1uM Auranofin, 500nM each of Camptothecin, Doxorubicin, Rubitecan, and Topotecan) and assay medium to each well of the assay plates using Flying Reagent Dispenser (FRD, Aurora Discovery, San Diego, CA). The assay plates were incubated at 37 C and 5% CO2 for 48hr. Then 5uL of CellTiter-Glo reagent (Promega Corporation, Madison, WI) was added to each well of the assay plates using FRD. After 30min incubation at room temperature, the luminescence signal was quantified using a ViewLux plate reader (PerkinElmer, Shelton, CT).
# On the % scale 0 is the no-effect control and ±100 the full control effect.
row,SMILES,"activity change, negative = inhibition"
1,CC(C)CCCC(C)CCCC(C)CCCCC(C)CCCC(C)CCCC(C)C (stereo not given),14.3% (inactive)
2,O=C(Cn1ccnc1[N+](=O)[O-])NCc1ccccc1,-1.91% (inactive)
3,Cn1c(=O)c2c(ncn2CCO)n(C)c1=O,1.88% (inactive)
4,CC(=O)OCC(=O)[C@@]1(O)CC[C@H]2[C@@H]3CCC4=CC(=O)C=C[C@]4(C)[C@@]3(F)[C@@H](O)C[C@@]21C,12.4% [at 20.6 µM] (inactive)
5,O=C(O)c1ccc[n+]([O-])c1,3.99% (inactive)
6,NC(=O)CC[C@@H](N)C(=O)O,8.2% (inactive)
7,NS(=O)(=O)c1ccc(C(=O)O)cc1,1.8% (inactive)
8,COc1cc(C(=O)NCCCCCC(=O)O)cc(OC)c1OC,9.3% (inactive)
9,Cc1ccc(S(=O)(=O)NC(=O)NC2CCCCCCC2)cc1,0.332% (inactive)
10,COc1ccccc1OCC(O)CO (stereo not given),10.1% [at 20.6 µM] (inactive)
11,OCCN1C[C@H](O)[C@@H](O)[C@H](O)[C@H]1CO,4.47% (inactive)
12,O=C(O)c1cc(=O)c2ccccc2o1,2.74% (inactive)
13,CCCCCC(N)=O,-1.35% (inactive)
14,CCOc1cc(NC(C)=O)ccc1C(=O)OC,1.24% (inactive)
15,O=C(CN1CCNCC1)NC1CCCCC1,-1.63% (inactive)
16,NS(=O)(=O)c1cc(C2(O)NC(=O)c3ccccc32)ccc1Cl (stereo not given),2.76% [at 20.6 µM] (inactive)
17,O=C1c2cccc(O)c2C(=O)c2c(O)cccc21,1.74% (inactive)
18,CC(=O)N(CC(O)CN(C(C)=O)c1c(I)c(C(=O)NCC(O)CO)c(I)c(C(=O)NCC(O)CO)c1I)c1c(I)c(C(=O)NCC(O)CO)c(I)c(C(=O)NCC(O)CO)c1I (stereo not given),1.83% [at 20.6 µM] (inactive)
19,C[C@]1(Cn2ccnn2)[C@H](C(=O)O)N2C(=O)C[C@H]2S1(=O)=O,5.65% (inactive)
20,CCCC(O)C(CC)CO (stereo not given),3.09% (inactive)

row,SMILES,"activity change, negative = inhibition"
1,C/C(=C(\CCO)SS/C(CCO)=C(\C)N(C=O)Cc1cnc(C)nc1N)N(C=O)Cc1cnc(C)nc1N,-1.38% (inactive)
2,CC1CC(OC(=O)c2ccccc2O)CC(C)(C)C1 (stereo not given),8.01% (inactive)
3,C[C@@H]1CCC[C@H](C)N1,-0.144% [at 20.6 µM] (inactive)
4,O=C1c2ccccc2C(=O)C1c1ccc(Br)cc1,4.22% (inactive)
5,Cc1c(N(C)C)c(=O)n(-c2ccccc2)n1C,-2.46% (inactive)
6,C[C@H]1COc2c(C3(N)CC3)c(F)cc3c(=O)c(C(=O)O)cn1c23,-0.84% (inactive)
7,CCCCOC(=O)c1ccc(N)cc1,0.253% (inactive)
8,CC(=O)Nc1ccccc1,12.1% (inactive)
9,O=C(O)Cn1c(C(=O)Nc2nc(-c3ccccc3Cl)cs2)cc2ccccc21,-9.93% (inactive)
10,COC(=O)N/N=C/c1c[n+]([O-])c2ccccc2[n+]1[O-],-0.384% (inactive)
11,C/C=C/C(=O)N(CC)c1ccccc1C,9.52% [at 20.6 µM] (inactive)
12,OCc1ccc(Cl)cc1Cl,5.53% (inactive)
13,Cc1cc(C)nc(NS(=O)(=O)c2ccc(N)cc2)n1,-17.9% (inactive)
14,Cc1ncc(CO)c(CN)c1O,9.81% (inactive)
15,Nc1ccc(S(=O)(=O)c2ccc(N)cc2)cc1,-2.15% (inactive)
16,Nc1c2c(nc3c1CCC3)CCCC2,1.2% (inactive)
17,O=C(/C=C/c1ccccc1)OCc1ccccc1,1.92% (inactive)
18,CCN[C@H]1CN(CCCOC)S(=O)(=O)c2sc(S(N)(=O)=O)cc21,6.41% [at 20.6 µM] (inactive)
19,Cc1[nH]c(C)c(Cl)c(=O)c1Cl,5.41% (inactive)
20,Cc1cc(O)cc(C)c1Cl,0.226% (inactive)
